Source: PubChem BioAssay AID1159580 (chemical genetic matrix, 2015)
The whole screen tested about 5,500 compounds, of which about 2,000 (36%) were called active. Another 18% or so got no clear call; they are omitted. Cut-off read from the data, not from the text of the source: active = normalized growth mostly below about 0.91 (no sharp cut-off); inconclusive = no clear call, values can overlap the other calls; inactive = mostly above about 0.92. This is one part of the list.

Assay: chemical genetic growth profiling, strain panel (AID 1159580);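 note: tested at 20 µM; growth read once vehicle control cultures reached saturation at 30 °C; 1 = growth at the plate median or of vehicle wells; lower values mean less growth of the strain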
Conditions: S. cerevisiae deletion strains, growth OD

Measured: normalized growth

CN(C)CC/C=C1\c2ccccc2COc2ccccc21
inactive: locus YAL013W, strain DEP1, stronger effect = lower value 0.998 | locus YAL040C, strain CLN3, stronger effect = lower value 0.997 | locus YCL061C, strain MRC1 (second series), stronger effect = lower value 0.992 | locus YDR150W, strain NUM1, stronger effect = lower value 1.01 | locus YDR363W, strain ESC2, stronger effect = lower value 0.944 | locus YER002W, strain NOP16, stronger effect = lower value 1.01 | locus YGR078C, strain PAC10, stronger effect = lower value 1.01 | locus YJR075W, strain HOC1, stronger effect = lower value 0.952 | locus YMR263W, strain SAP30, stronger effect = lower value 0.991 | locus YNL128W, strain TEP1, stronger effect = lower value 1.01 | locus YNL153C, strain GIM3, stronger effect = lower value 1.03 | locus YNL175C, strain NOP13, stronger effect = lower value 1.02 | locus YNL197C, strain WHI3, stronger effect = lower value 1 | locus YNL224C, strain SQS1, stronger effect = lower value 1.03 | locus YOR083W, strain WHI5 (second series), stronger effect = lower value 0.997
